Screening data: PubChem, several laboratories
The list is not random: actives were taken first. Their share in the collection is about 4.7%.
TIM10 inh = growth inhibitors of isogenic TIM10 control yeast, primary screen, counter-screen for tim10-1 yeast inhibitor project, luminescence, uHTS; inhibition, % at 10 µM; actives 1.4% (n = 330,000); S. cerevisiae TIM10 strain growth, BacTiter-Glo luminescence, 24 h;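 active = inhibition of 40% or more at the single tested concentration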;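 also: wild-type TIM10 isogenic control strain grown at permissive 25 °C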
PfHsp90 yeast 2 = growth inhibition of PfHsp90-expressing yeast, primary screen, antimalarial PfHsp90 inhibitor project, S. cerevisiae, BacTiter-Glo luminescence, single point, set 2. BacTiter-Glo ATP, 48 h; yeast lacking PDR1 and PDR3 efflux regulators. inhibition, % at 9.4 µM. actives 0.32% (n = 310,000). AID 504621, 2011;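 active = every replicate shows inhibition above about 80%, whatever the replicate mean, limit read from the data; inconclusive = mean inhibition reaches the set limit but some replicate falls short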;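 also: 0% = DMSO neutral controls and 100% = 20 µM radicicol positive controls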
SKKanGAS inh = S. pyogenes SKKanGAS growth inhibitors in kanamycin, primary screen, streptokinase expression inhibitor project, SKKanGAS strain, BacTiter-Glo luminescence; 6 h; inhibition, % at 7.5 µM; actives 1.3% (n = 300,000);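 active = mean replicate score, as percent of positive control median, at least 50; inconclusive = mean below 50 but one replicate at or above 50; inactive = mean and every replicate below 50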;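 also: strain carries kanamycin resistance gene driven by streptokinase promoter and grows in 40 µg/ml kanamycin; loss of luminescence reflects streptokinase promoter inhibition or plain growth inhibition; 0% = median of DMSO wells and 100% = positive control at its reference dose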
tim23-1 inh = growth inhibitors of tim23-1 mutant yeast, primary screen, luminescence, uHTS; S. cerevisiae tim23-1 growth, BacTiter-Glo luminescence, 24 h; inhibition, % at 20 µM; actives 1.3% (n = 330,000);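 active = growth inhibition of the mutant yeast at or above 50%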;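 also: temperature-sensitive mutant grown at 25 °C; plate controls were DMSO-treated mutant yeast for no effect and medium wells lacking yeast for full effect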
ATG4B inh = ATG4B protease inhibitors, primary screen, biochemical, fluorescence, uHTS | ATG4B cleavage of LC3-PLA2, NBD-HPC fluorescence, 1 h | inhibition, % at 8.33 µM | actives 0.51% (n = 340,000) | AID 504462, 2011; in the data active = inhibition above about 40%
Target sequence (Q9Y4P1 whole entry, looked up): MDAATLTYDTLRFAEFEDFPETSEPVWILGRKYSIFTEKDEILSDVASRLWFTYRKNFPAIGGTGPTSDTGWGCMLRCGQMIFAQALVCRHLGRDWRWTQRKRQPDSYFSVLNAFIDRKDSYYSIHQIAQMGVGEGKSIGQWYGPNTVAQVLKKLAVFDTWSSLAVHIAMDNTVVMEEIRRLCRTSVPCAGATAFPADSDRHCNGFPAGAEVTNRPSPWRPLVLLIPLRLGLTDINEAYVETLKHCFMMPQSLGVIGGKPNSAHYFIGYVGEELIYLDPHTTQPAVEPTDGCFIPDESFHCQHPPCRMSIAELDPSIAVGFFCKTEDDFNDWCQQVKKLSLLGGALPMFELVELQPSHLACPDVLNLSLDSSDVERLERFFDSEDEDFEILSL
tim10-1 inh = growth inhibitors of tim10-1 mutant yeast, primary screen, luminescence, uHTS. S. cerevisiae tim10-1 ts strain growth, BacTiter-Glo, 24 h. inhibition, % at 20 µM. actives 2.2% (n = 330,000);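 active = inhibition of at least 40%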;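 also: mutant grown at 25 °C; 0% = DMSO wells with yeast and 100% = wells holding no yeast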
tim10-1 conf = growth inhibitors of tim10-1 mutant yeast, confirmation, single concentration, luminescence, S. cerevisiae; inhibition, % at 20 µM; S. cerevisiae tim10-1 ts strain growth, BacTiter-Glo, 24 h; shares compounds with tim10-1 inh; actives 56% (n = 7,400);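 active = inhibition of yeast growth at or above a set limit in either of two repeat tests at 20 µM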;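 also: tim10-1 mutant grown at permissive 25 °C to find synthetic lethal compounds; 0% = DMSO yeast wells and 100% = medium wells without yeast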
tim10 confirm = growth inhibitors of wild-type TIM10 yeast, confirmation, counter-screen for tim10-1 synthetic lethality project, single concentration, luminescence, S. cerevisiae | shares compounds with TIM10 inh | S. cerevisiae tim10 strain growth, BacTiter-Glo luminescence, 24 h | inhibition, % at 10 µM | actives 63% (n = 4,600);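 active = inhibition of yeast growth at or above a set limit in either of two replicates at 10 µM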;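 also: this counterscreen used the strain with wild-type TIM10; 0% = yeast with DMSO and 100% = medium wells lacking yeast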
tim23-1 confirm = tim23-1 mutant yeast growth inhibitors, confirmation, luminescence, single concentration. shares compounds with tim23-1 inh. S. cerevisiae tim23-1 growth, BacTiter-Glo luminescence, 24 h. inhibition, % at 20 µM. actives 83% (n = 4,400). AID 463218, 2010;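 active = inhibition above about 39% in either of two replicate wells at 20 µM, limit read from the data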;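 also: temperature-sensitive tim23-1 mutant grown at 25 °C; 0% = DMSO wells with yeast and 100% = medium wells without yeast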
The depositor's hits bear a star; ? = inconclusive; nt = no result given.

SMILES | TIM10 inh | PfHsp90 yeast 2 | SKKanGAS inh | tim23-1 inh | ATG4B inh | tim10-1 inh | tim10-1 conf | tim10 confirm | tim23-1 confirm
COC(=O)/C=C/C(=O)N1CCN(c2cccc(Cl)c2)CC1 | 12.6 | nt | -3.5 | 21.8 | nt | 8.6 | nt | nt | nt
C#CCOCCOCCOCCNc1nc(N2CCN(C(=O)C([C@@H](C)CC)n3cc(C(N)COC(=O)C(F)(F)F)nn3)CC2)nc(N2CCN(C(=O)[C@H](CCC(=O)O)n3cc(C(N)CC(C)C)nn3)CC2)n1 (stereo not given in full) | 4.3 | nt | -3.7 | 18.0 | -19.2 | 7.7 | nt | nt | nt
Cc1cccc(/C(N)=N/OC(=O)CCc2ccccc2)c1 | 52.6* | -33.7 | -4.7 | 63.0* | -6.0 | 58.9* | 52.0* | 46.2* | 45.8*
CCOC(=O)c1sc(=NC(=O)c2c(F)cccc2F)n(C)c1C | 47.1* | 24.1 | -6.3 | 56.0* | -1.6 | 43.0* | -20.4 | 45.9* | 76.2*
CCCCNc1nc2ccccc2n1CC(=O)Nc1ccc2c(c1)OCCO2 | -29.6 | nt | -5.3 | -6.6 | -0.5 | -8.8 | nt | nt | nt
CC(C)Cn1c2c(c(O)c(C(=O)Nc3ncccc3O)c1=O)CCCC2 | 49.6* | -13.7 | 89.5* | 55.0* | -2.1 | 40.5* | 42.7* | 57.0* | 60.8*
Cc1ccc(C(=O)N2CCCC(C(=O)c3ccc(Cl)cc3C)C2)cn1 (stereo not given) | -1.1 | 6.6 | -1.6 | 13.9 | 23.0 | 11.4 | nt | nt | nt
O=C(OCc1ccc(Br)cc1)c1ccncc1 | 6.3 | -42.3 | -1.0 | 0.9 | 0.4 | 22.6 | nt | nt | nt
COC(=O)c1ccc2nc(NC(=O)C(C)C)sc2c1 | 27.5 | 13.4 | -5.4 | 33.0 | -7.9 | 37.8 | nt | nt | nt
CC(C)Oc1ccc(C(=O)/C=C2/C(=O)Nc3ccccc32)cc1 | 75.8* | 106.7* | 12.1 | 88.0* | 2.1 | 68.9* | 75.8* | 69.0* | 85.0*
COc1ccc(NC(=O)c2ccc([N+](=O)[O-])o2)cc1 | 40.8* | -2.8 | 1.8 | 59.3* | 3.8 | 64.2* | 45.2* | 42.6* | 57.7*
Cc1ccc(/C(N)=N/OC(=O)CCC2CCCCC2)cc1 | 83.0* | nt | 2.8 | 77.5* | -2.4 | 59.8* | 43.5* | 81.8* | 70.5*
COCCNC(=O)/C(C#N)=C/c1ccccc1Br | 76.2* | -7.5 | 5.3 | 79.0* | -3.0 | 72.3* | 74.2* | 68.5* | 76.5*
O=[N+]([O-])c1cccc(NC(=S)N2CCc3ccccc32)c1 | 24.5 | -10.8 | nt | 51.0* | -0.3 | 43.1* | 31.8* | nt | 48.8*
CCOc1ccc(/C=C(\C#N)C(=O)Nc2cccnc2)cc1 | -5.8 | 20.7 | 1.4 | 1.4 | 4.2 | -7.2 | nt | nt | nt
Cc1ccc(-c2cn(-c3ccccc3)c(=S)[nH]2)cc1C | 47.8* | -4.4 | 45.9 | 51.7* | -7.2 | 46.8* | 21.4 | 41.5* | 48.6*
Cc1ccc(-c2n[nH]c(=S)n2-c2ccccc2)cc1 | 1.6 | nt | 5.6 | -29.8 | -0.4 | 6.4 | nt | nt | nt
O=C(NCc1ccccc1Cl)c1ccccc1CCc1ccccc1 | 13.1 | 12.5 | 16.7 | 9.7 | 29.5 | 39.4 | nt | nt | nt
COC(=O)c1ccc(OCC(O)Cn2nnc3ccccc32)cc1 (stereo not given) | -7.7 | 4.6 | 3.1 | 2.4 | -1.3 | 1.0 | nt | nt | nt
Cc1cccc2c1NC(=O)/C2=C\C(=O)c1cccs1 | 81.8* | -27.5 | -2.6 | 81.1* | -10.8 | 83.3* | 87.4* | 88.2* | 76.7*
N/C(=N\OC(=O)C12CC3CC(CC(C3)C1)C2)c1ccccn1 | 41.3* | -9.3 | -5.2 | 51.4* | 0.4 | 61.9* | 44.3* | -15.5 | 48.9*
O=C(c1nc2ccc(Cl)cn2c1CN1CCCC1)N1CCc2ccccc2C1 | 0.4 | -6.8 | 1.8 | 15.6 | 17.3 | 22.2 | nt | nt | nt
CCOC(=O)C1=C(CC)Nc2ccccc2N=C1NC(=O)Nc1ccc(Cl)c(Cl)c1 | 69.8* | 103.7* | 93.2* | 76.1* | 61.6* | 78.6* | 71.1* | -25.4 | 71.8*
COc1ccc(/C(N)=N/OC(=O)c2cc(-c3ccccc3)nc3ccccc23)cc1 | 82.3* | 2.0 | 2.3 | 79.1* | -7.2 | 66.9* | 63.2* | 75.3* | 76.1*
O=C(OC1CCCCC1)c1ccc(NC(=O)C2CCCCC2)cc1 | 19.0 | 0.9 | 27.3 | 43.0 | 7.2 | 25.3 | nt | nt | nt
SMILES | TIM10 inh | PfHsp90 yeast 2 | SKKanGAS inh | tim23-1 inh | ATG4B inh | tim10-1 inh | tim10-1 conf | tim10 confirm | tim23-1 confirm
COc1cc(/C=C/C(=O)N2CCC=CC2=O)cc(OC)c1OC | 56.7* | 15.4 | nt | 58.9* | -6.7 | 57.5* | 40.1* | 45.4* | 54.5*
O=C(CCC(=O)Nc1ccc(Cl)cc1Cl)N/N=C/c1ccc([N+](=O)[O-])o1 | 44.7* | nt | 17.5 | 92.2* | -13.8 | 64.2* | 43.1* | 51.3* | 88.0*
CN(C)S(=O)(=O)c1cc(NC(=O)COC(=O)CC2CC3CCC2C3)ccc1Cl (stereo not given) | 1.1 | 13.8 | nt | 11.3 | -7.1 | -5.9 | nt | nt | nt
Cc1ccc(C(=O)NCCOC23CC4CC(CC(C4)C2)C3)cc1 | 33.4 | -1.6 | -7.0 | 44.7 | -6.8 | 32.9 | nt | nt | nt
CCOc1cccc(/C=C(\C#N)C(=O)NC2CC2)c1 | 50.7* | 3.2 | -2.8 | 76.8* | -0.5 | 41.8* | 51.0* | 51.0* | 62.2*
Cn1c2ccccc2c(=O)c2c(=O)n(C3CCCCC3)c(-c3cccs3)nc21 | 34.0 | 12.7 | 60.4* | 60.5* | 2.9 | 43.4* | 36.0* | nt | 69.2*
Cc1ccc2c(c1)nnn2C1CCN(C(=O)NC23CC4CC(CC(C4)C2)C3)CC1 | -11.1 | nt | -16.7 | 3.0 | nt | 11.3 | nt | nt | nt
COc1cccc(C(=O)NC(=S)Nc2ccccc2N2CCOCC2)c1 | 39.2 | 15.9 | 38.6 | 53.3* | 5.4 | 44.1* | 30.1* | nt | 45.7*
Cc1cccc(/C(N)=N/OC(=O)CCC2CCCCC2)c1 | 62.0* | -20.3 | 0.8 | 64.3* | 22.9 | 50.2* | 56.5* | 75.5* | 71.5*
CCOc1ccc(C(=O)Nc2cccc(C(=O)O)c2)cc1Cl | 3.2 | 10.1 | -9.3 | 18.1 | 16.6 | 17.3 | nt | nt | nt
